Where “and” joins values, the source holds several entries; their conditions need not be identical. Equal values may be shown once. Records with an inconclusive call do not appear. A call without a number means that no potency is given here. More than one record can exist for a structure, and the calls need not agree. Calls of active or inactive are those of the source. Unless noted, calls come from the whole dose curve.
Experiments:
[1] = Nuclear factor erythroid 2-related factor 2/antioxidant responsive element (Nrf2/ARE) small molecule agonists: luciferase reporter gene qHTS assay in human keratinocytes (AID 1919969); note: nearly all actives have a fitted effect of over 35% in size; note: potency is the fitted concentration of half-maximal effect
[2] = target: Gonadotropin-releasing hormone receptor (Homo sapiens) (UniProt P30968); test: Human gonadotropin-releasing hormone receptor (GnRHR) small molecule agonists, calcium flux assay in GnRHR-HEK293 cells (AID 1920063); note: nearly all actives have a fitted effect of over 35% in size
In short: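 Agonist activity was measured as intracellular calcium flux in HEK293 cells engineered to stably express human GnRHR. After dye loading for 1 hour at 37 C, compounds in DMSO were added and fluorescence was followed for 3 minutes.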

[3] = target: KiSS-1 receptor (Homo sapiens) (UniProt Q969F8); test: Human kisspeptin (KISS1R) small molecule agonists, calcium flux assay in KISS1R-HEK293 cells (AID 1920064; active = well fitted activation curve with a large enough effect in the repeat runs)
In short: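 Agonist activity is monitored as intracellular calcium rise in engineered HEK293 cells carrying human KISS1R. Cells are dye-loaded for 1 h at 37 C before compound addition, and fluorescence is recorded for 3 min.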

[4] = G protein-coupled receptor (GPCR) small molecule agonists, calcium flux assay: HEK293 wild type cell line counter screen (AID 1920065)
In short: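 Seed cells, incubate 18 h (37 C, 5% CO2); add calcium dye, 1 h at 37 C; pin-transfer compounds, ATP control or DMSO; read fluorescence 480/540 nm each second for 3 min.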

[5] = p53 small molecule agonists, cell-based qHTS assay with human liver microsomes (AID 1963577);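 note: p53 response element beta-lactamase reporter cells with liver microsomes plus NADPH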
In short: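 Steps: plate p53RE-bla cells, incubate 5 h at 37 C; add compound in DMSO; add microsomes (0.5 mg/mL final) and NADPH (0.5 mg/mL final); incubate 16 h at 37 C; add LiveBLAzer, 2 h RT; read fluorescence.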

[6] = p53 small molecule agonists, cell-based qHTS assay with rat liver microsomes (AID 1963578)
In short: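 Metabolic activation is supplied by rat liver microsomes with NADPH (each 0.5 mg/mL final). p53RE-bla cells incubate with compound 16 h at 37 C; reporter activity is measured by LiveBLAzer fluorescence.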

[7] = p53 small molecule agonists, cell-based qHTS assay with human liver microsomes: qHTS cell viability counter screen (AID 1963579); note: nearly all actives have a fitted effect of over 45% in size; note: potency is the fitted concentration of half-maximal effect
In short: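 After the 460/530 nm beta-lactamase read, CellTiter-Glo was added to the same wells and luminescence measured after 30 min at room temperature, giving viability of p53RE-bla cells treated 16 h with compounds plus microsomes and NADPH.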

[8] = p53 small molecule agonists, cell-based qHTS assay with rat liver microsomes: qHTS cell viability counter screen (AID 1963580); note: nearly all actives have a fitted effect of over 45% in size
In short: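 Counter screen for cytotoxicity under metabolic activation: rat liver microsomes and NADPH, 0.5 mg/mL final each, added with compounds to p53RE-bla HCT-116 cells; 16 h at 37 C, then ATP luminescence read.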

[9] = p53 small molecule agonists, cell-based qHTS assay: qHTS cell viability counter screen (AID 1963581); note: nearly all actives have a fitted effect of over 45% in size; note: potency is the fitted concentration of half-maximal effect
In short: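 Viability was counter-screened in parallel with the p53 agonist reporter by measuring intracellular ATP luminescence in the same HCT-116 p53RE-bla wells after 16 h compound treatment at 37 C.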

[10] = target: Beta-2 adrenergic receptor (Homo sapiens) (UniProt P07550); test: Adrenergic beta2 receptor (ADRB2) small molecule antagonists, cell-based qHTS assay (AID 1963592); note: series mostly up to about 92 µM; nearly all actives have a fitted effect of over 50% in size
In short: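 Assay format: CHO-ADRB2 cells, 18-20hr seeding at 37C/5% CO2, then compound plus 1nM isoproterenol agonist mix for 0.5hr RT. Homogeneous time-resolved fluorescence cAMP detection after 1hr, expressed as 665/615 nm ratio.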

[11] = target: D(2) dopamine receptor (Homo sapiens) (UniProt P14416); test: Dopamine D2 receptor (DRD2) small molecule agonists, cell-based qHTS assay (AID 1963594); note: nearly all actives have a fitted effect of over 35% in size
In short: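 HEK293 cells stably expressing DRD2 were cultured 24 h at 37 C, then given Ro20-1724 (0.1 mM final) and compounds for 10 min at room temperature. NKH477 (200nM) was then added for 30 min. cAMP was read by HTRF.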

[12] = target: D(2) dopamine receptor (Homo sapiens) (UniProt P14416); test: Dopamine D2 receptor (DRD2) small molecule antagonists, cell-based qHTS assay (AID 1963595; active = well fitted inhibition curve with a large enough effect in the signal ratio in the repeat runs, with a control signal flat; the % refers to the signal ratio)
In short: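 Stable D2 receptor HEK293 line, 24 h after seeding. Compound preincubated 10 min, then quinpirole (12 nM) with forskolin analogue NKH477 (200 nM), 30 min, room temperature. Detection by time-resolved FRET of cAMP.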

[13] = p53 small molecule agonists, cell-based qHTS assay (AID 1963582; active = well fitted activation curve with a large enough effect in the signal ratio in the repeat runs, not every such curve was filed as active; the % refers to the signal ratio)
In short: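 Cells carrying a p53-responsive bla reporter are treated with test compounds for 16 h at 37 C; beta-lactamase activity is then detected with LiveBLAzer B/G FRET substrate after 2 h at room temperature.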

[14] = target: 5-hydroxytryptamine receptor 2A (Homo sapiens) (UniProt P28223); test: 5-hydroxytryptamine receptor 2A (HTR2A) small molecule antagonists, cell-based qHTS assay (AID 1963586); note: nearly all actives have a fitted effect of over 45% in size; note: potency is the fitted concentration of half-maximal effect
In short: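 CHO cells stably expressing human HTR2A were plated for 18 h at 37 C, then loaded with calcium dye for 1 h. Compounds were preincubated 5 min at room temperature before DOI (4 nM solution) was added. Kinetic fluorescence was read for 3 min.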

[15] = target: 5-hydroxytryptamine receptor 2A (Homo sapiens) (UniProt P28223); test: 5-hydroxytryptamine receptor 2A (HTR2A) small molecule agonists, cell-based qHTS assay (AID 1963587); note: nearly all actives have a fitted effect of over 30% in size
In short: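 HTR2A-CHO cells, plated 18 h at 37 C/5% CO2, dye-loaded 1 h at 37 C; compounds in DMSO added by pin tool (agonist mode). Intracellular calcium flux read as kinetic fluorescence on FDSS over 2 min at 1 s intervals.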

[16] = target: Muscarinic acetylcholine receptor M1 (Homo sapiens) (UniProt P11229); test: Cholinergic receptor muscarinic 1 (CHRM1) small molecule agonists, cell-based qHTS assay (AID 1963589); note: nearly all actives have a fitted effect of over 35% in size
In short: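 Cells were plated and incubated 18 h at 37 C/5% CO2, loaded with calcium dye for 1 h at 37 C, then treated with compounds in DMSO. Fluorescence was recorded kinetically at 1 sec intervals.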

[17] = target: Muscarinic acetylcholine receptor M1 (Homo sapiens) (UniProt P11229); test: Cholinergic receptor muscarinic 1 (CHRM1) small molecule antagonists, cell-based qHTS assay (AID 1963588); note: nearly all actives have a fitted effect of over 40% in size; note: potency is the fitted concentration of half-maximal effect
In short: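 Compounds were tested at 15 concentrations in three independent runs. Dye-loaded CHRM1-CHO cells were exposed 5 min at room temperature before stimulation by acetylcholine added at 50nM. Intracellular calcium was read kinetically on FDSS for 3 min.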

[18] = cAMP Responsive Elements (CRE) small molecule agonists, cell-based qHTS assay (AID 1963590)
In short: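 Cells carrying a CRE-driven beta-lactamase reporter (HEK 293T) are seeded, incubated overnight (18 h), and treated with test compounds for 3 h at 37 C; reporter activity is then detected with a FRET substrate after 2 h at room temperature.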

[19] = cAMP Responsive Elements (CRE) small molecule antagonists, cell-based qHTS assay (AID 1963591; active = well fitted inhibition curve with a large enough effect in the signal ratio in the repeat runs, not every such curve was filed as active; the % refers to the signal ratio; note: potency is the fitted concentration of half-maximal effect)
In short: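 Cells (CRE-bla HEK 293T, DMEM with 10% dialyzed FBS and 25 mM HEPES) are seeded and incubated 18 h. Compounds are added with NKH477 agonist at 0.25 uM final for 3 h, then FRET substrate for 2 h.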

[20] = target: Beta-2 adrenergic receptor (Homo sapiens) (UniProt P07550); test: Adrenergic beta2 receptor (ADRB2) small molecule agonists, cell-based qHTS assay (AID 1963593); note: potency is the fitted concentration of half-maximal effect;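 for activation: CHO cells stably overexpressing human ADRB2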
In short: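 CHO cells stably over-expressing ADRB2 were plated overnight at 37C, then dosed with compounds plus a stimulation mix containing 100uM IBMX and 25uM Ro-20-1724 for 0.5hr at room temperature. cAMP was measured by HTRF competition, 1hr.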

Chain of D(2) dopamine receptor (Homo sapiens) (P14416 whole entry, looked up): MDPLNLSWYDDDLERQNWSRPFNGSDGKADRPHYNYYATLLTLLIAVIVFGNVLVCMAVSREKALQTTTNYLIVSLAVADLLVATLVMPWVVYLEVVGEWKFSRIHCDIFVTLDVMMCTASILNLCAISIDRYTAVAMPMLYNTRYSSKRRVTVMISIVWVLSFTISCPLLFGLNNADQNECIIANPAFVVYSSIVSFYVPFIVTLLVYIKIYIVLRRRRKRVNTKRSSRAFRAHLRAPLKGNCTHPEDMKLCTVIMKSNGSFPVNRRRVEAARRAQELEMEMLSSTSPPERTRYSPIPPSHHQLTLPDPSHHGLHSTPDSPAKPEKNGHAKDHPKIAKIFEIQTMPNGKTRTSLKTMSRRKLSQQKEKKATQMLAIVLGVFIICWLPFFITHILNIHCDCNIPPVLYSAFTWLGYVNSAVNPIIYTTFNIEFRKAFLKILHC
Chain of Gonadotropin-releasing hormone receptor (Homo sapiens) (P30968 whole entry, looked up): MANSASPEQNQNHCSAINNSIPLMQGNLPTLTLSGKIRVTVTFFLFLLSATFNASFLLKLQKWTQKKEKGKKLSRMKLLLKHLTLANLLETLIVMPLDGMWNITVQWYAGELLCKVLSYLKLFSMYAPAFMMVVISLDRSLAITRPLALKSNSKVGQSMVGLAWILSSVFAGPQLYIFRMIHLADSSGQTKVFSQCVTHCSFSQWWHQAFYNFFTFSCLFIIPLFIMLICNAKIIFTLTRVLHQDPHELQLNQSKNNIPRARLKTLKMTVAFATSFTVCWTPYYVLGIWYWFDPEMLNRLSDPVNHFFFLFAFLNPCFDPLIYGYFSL
Chain of Beta-2 adrenergic receptor (Homo sapiens) (P07550 whole entry, looked up): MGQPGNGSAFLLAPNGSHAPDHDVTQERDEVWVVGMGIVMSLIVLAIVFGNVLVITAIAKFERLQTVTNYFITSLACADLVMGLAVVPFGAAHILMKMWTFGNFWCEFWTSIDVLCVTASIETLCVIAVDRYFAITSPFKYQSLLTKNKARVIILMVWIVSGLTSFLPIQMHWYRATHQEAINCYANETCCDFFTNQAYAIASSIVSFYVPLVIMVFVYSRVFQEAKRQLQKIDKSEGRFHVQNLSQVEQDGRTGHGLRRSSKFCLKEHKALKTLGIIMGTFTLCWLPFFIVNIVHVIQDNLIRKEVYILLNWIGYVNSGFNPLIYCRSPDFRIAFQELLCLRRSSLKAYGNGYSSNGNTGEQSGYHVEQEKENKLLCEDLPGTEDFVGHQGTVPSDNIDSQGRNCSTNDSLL
Chain of 5-hydroxytryptamine receptor 2A (Homo sapiens) (P28223 whole entry, looked up): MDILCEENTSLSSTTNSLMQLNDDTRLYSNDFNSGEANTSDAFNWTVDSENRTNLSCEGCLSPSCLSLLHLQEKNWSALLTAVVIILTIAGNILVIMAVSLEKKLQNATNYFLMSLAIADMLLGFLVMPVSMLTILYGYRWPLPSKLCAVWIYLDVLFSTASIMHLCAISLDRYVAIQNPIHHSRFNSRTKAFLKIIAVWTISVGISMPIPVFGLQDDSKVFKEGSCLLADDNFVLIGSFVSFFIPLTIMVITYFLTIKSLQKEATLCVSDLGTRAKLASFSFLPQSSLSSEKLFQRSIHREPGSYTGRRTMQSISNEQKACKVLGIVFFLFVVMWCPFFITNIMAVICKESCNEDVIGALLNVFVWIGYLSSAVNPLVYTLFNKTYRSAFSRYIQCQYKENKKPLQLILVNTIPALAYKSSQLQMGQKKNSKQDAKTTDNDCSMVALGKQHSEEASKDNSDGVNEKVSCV
Chain of KiSS-1 receptor (Homo sapiens) (Q969F8 whole entry, looked up): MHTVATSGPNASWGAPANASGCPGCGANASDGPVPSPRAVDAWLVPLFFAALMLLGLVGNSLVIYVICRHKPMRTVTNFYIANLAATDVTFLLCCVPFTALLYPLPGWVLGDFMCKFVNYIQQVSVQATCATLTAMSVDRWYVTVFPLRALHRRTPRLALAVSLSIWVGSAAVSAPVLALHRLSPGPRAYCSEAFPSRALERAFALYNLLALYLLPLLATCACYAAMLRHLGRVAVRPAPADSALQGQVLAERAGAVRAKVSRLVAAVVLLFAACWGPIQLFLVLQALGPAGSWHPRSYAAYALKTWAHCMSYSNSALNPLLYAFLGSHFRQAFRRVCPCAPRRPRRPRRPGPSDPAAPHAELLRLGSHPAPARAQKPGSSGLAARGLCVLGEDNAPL
Chain of Muscarinic acetylcholine receptor M1 (Homo sapiens) (P11229 whole entry, looked up): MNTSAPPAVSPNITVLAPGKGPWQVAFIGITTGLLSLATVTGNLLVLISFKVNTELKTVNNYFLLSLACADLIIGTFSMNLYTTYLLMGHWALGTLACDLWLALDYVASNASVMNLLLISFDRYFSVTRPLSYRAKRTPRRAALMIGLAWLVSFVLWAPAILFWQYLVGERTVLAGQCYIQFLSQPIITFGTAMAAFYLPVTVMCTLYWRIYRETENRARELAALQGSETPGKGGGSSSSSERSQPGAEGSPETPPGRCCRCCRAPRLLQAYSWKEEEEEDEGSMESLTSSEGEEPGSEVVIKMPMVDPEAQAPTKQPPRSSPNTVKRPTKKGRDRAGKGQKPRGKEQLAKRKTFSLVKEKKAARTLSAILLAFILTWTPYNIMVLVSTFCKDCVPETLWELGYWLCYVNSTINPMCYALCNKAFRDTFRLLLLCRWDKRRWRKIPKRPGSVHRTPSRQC

Structure (SMILES)	Potency [1]	Potency [2]	Potency [3]	Potency [4]	Potency [5]	Potency [6]	Potency [7]	Potency [8]	Potency [9]	Potency [10]	Potency [11]	Potency [12]	Potency [13]	Potency [14]	Potency [15]	Potency [16]	Potency [17]	Potency [18]	Potency [19]	Potency [20]
C[C@]12C/C(=C/O)C(=O)C[C@@H]1CC[C@@H]1[C@@H]2CC[C@@]2(C)[C@H]1CC[C@]2(C)O	27.6 µM (active) and 6.68 µM (active)	inactive	inactive	inactive	inactive	inactive	36.7 µM (active) and inactive	inactive	36.7 µM (active)	inactive	inactive	inactive								
CC1CCCC1					inactive			inactive	inactive				inactive							
CCCCc1c(C)nc(NCC)nc1OS(=O)(=O)N(C)C	inactive	inactive	inactive	inactive	inactive	inactive	inactive		inactive	inactive		inactive		inactive	inactive	inactive				
CC#Cc1cc(C)nc(Nc2ccccc2)n1	48.5 µM (active)	inactive	inactive	inactive	inactive	inactive	inactive	inactive	inactive			inactive	inactive		inactive	inactive	inactive	inactive	inactive	
OCC(c1ccc(Cl)cc1)c1ccc(Cl)cc1	inactive	inactive	inactive	inactive	inactive	inactive	inactive	inactive	inactive		inactive			7.48 µM (active)	inactive	inactive	42.1 µM (active)			
O=[N+]([O-])c1ccc(O)c([N+](=O)[O-])c1	inactive	inactive	inactive	inactive	inactive	inactive	inactive		inactive	inactive	inactive	inactive	inactive	inactive	inactive	inactive	inactive			
O=C(Cc1ccccc1)OCCc1ccccc1	inactive	inactive	inactive	inactive	inactive	inactive	inactive	inactive	inactive		inactive	inactive	inactive		inactive	inactive		inactive	inactive	
C=CC(=O)OCCCCOC(=O)C=C	24.3 µM (active)	inactive	inactive	inactive	inactive	inactive	inactive	inactive	inactive	inactive	inactive	inactive	inactive	inactive	inactive	inactive	inactive			
ClC(Cl)=C(c1ccc(Cl)cc1)c1ccccc1Cl	inactive	inactive	inactive	inactive	inactive	inactive	inactive		inactive	inactive	inactive				inactive	inactive	inactive			
C[C@@H]1C[C@@H]([C@H](O)CC2CC(=O)NC(=O)C2)C(=O)[C@@H](C)C1	inactive	inactive	inactive	inactive	inactive	inactive	inactive	inactive	inactive	inactive	inactive	inactive	inactive					inactive	8.58 µM (active) and 8.3 µM (active) and 2.66 µM (active)	
ClC1=C(Cl)C2(Cl)C(CBr)CC1(Cl)C2(Cl)Cl (stereo not given)	inactive	inactive	inactive	inactive	inactive	inactive		inactive	inactive	inactive			inactive	inactive	inactive	inactive	inactive			inactive
COC(=O)/C=C(\C)OP(=O)(OC)OC	inactive	inactive	inactive	inactive			inactive	inactive	inactive	inactive	inactive		inactive	inactive	inactive	inactive	inactive	inactive		17.2 µM (active)
C[C@H]1CCC[C@H](O)CCCCCc2cc(O)cc(O)c2C(=O)O1	inactive	inactive	inactive	inactive		inactive	inactive	inactive	inactive		inactive	inactive	inactive			inactive	inactive		inactive	
CNC(=O)Oc1cc(C)c(N(C)C)c(C)c1	inactive	inactive	inactive	inactive			inactive	inactive	inactive	inactive	inactive		inactive		inactive	inactive	inactive	inactive	inactive	
O=C(Nc1ccccc1)Nc1ccnc(Cl)c1	inactive	inactive	inactive	inactive		inactive	inactive	inactive		inactive	inactive	inactive			inactive	inactive	inactive			inactive
Clc1cc(Cl)c(-c2cc(Cl)c(Cl)cc2Cl)cc1Cl	inactive	inactive	inactive	inactive		inactive	inactive	inactive	inactive	inactive	inactive	inactive		inactive	inactive	inactive	inactive	inactive	inactive	
CCc1nn(C)c(C(=O)NCc2ccc(C(C)(C)C)cc2)c1Cl	inactive	inactive	inactive	inactive	inactive	inactive				inactive					inactive	inactive	inactive			inactive
COC(C)(C)CCC[C@H](C)C/C=C/C(C)=C/C(=O)OC(C)C	61.1 µM (active)	inactive	inactive	inactive		inactive	inactive	inactive	inactive	inactive	inactive	inactive		inactive		inactive				inactive
Fc1ccc(Oc2ccnc3cc(Cl)cc(Cl)c23)cc1	24.3 µM (active)	inactive	inactive	inactive		inactive		inactive	inactive	inactive		inactive		inactive	inactive	inactive	inactive		inactive	inactive
C=C(C)CN(CC)c1c([N+](=O)[O-])cc(C(F)(F)F)cc1[N+](=O)[O-]	54.5 µM (active)	inactive	inactive	inactive	inactive		inactive	inactive	inactive	inactive	inactive	inactive	inactive	inactive	inactive	inactive	inactive	inactive	inactive	
Cc1cc(C)c(C(=O)P(=O)(c2ccccc2)c2ccccc2)c(C)c1	inactive	inactive	inactive	inactive	inactive	inactive		inactive		inactive	inactive	inactive		10.6 µM (active)		inactive	inactive			
OC(c1ccc(Cl)cc1)(c1ccc(Cl)cc1)C(Cl)(Cl)Cl	inactive	inactive	inactive	inactive		inactive	inactive	inactive		inactive			inactive	inactive	inactive	inactive	26.5 µM (active)			
CCCOCC(=Nc1ccc(Cl)cc1C(F)(F)F)n1ccnc1	27.3 µM (active)	inactive	inactive	inactive	inactive		inactive			inactive										
Oc1cc(Cl)c(Cl)c(Cl)c1	65 µM (active)	inactive	inactive	inactive		inactive		inactive	inactive	inactive	inactive	inactive			inactive		inactive		inactive	
c1cc(OCC2CO2)ccc1Cc1ccc(OCC2CO2)cc1 (stereo not given)	27.4 µM (active) and 27.3 µM (active)	inactive	inactive	inactive	inactive	inactive		inactive		inactive	inactive	inactive		inactive	inactive	inactive	inactive			
CN[C@@H](C)[C@H](O)c1ccccc1	inactive	inactive	inactive	inactive	inactive	inactive		inactive	inactive	inactive	inactive	inactive		inactive	inactive	inactive	inactive	inactive	inactive	
CC[C@H]1C[C@H]2[C@@H]3CCC4=CC(=O)CC[C@@H]4[C@H]3CC[C@]2(C)[C@H]1O	11.9 µM (active)	inactive	inactive	inactive	inactive	inactive		inactive	inactive	inactive		inactive				inactive	inactive			inactive
